# Rab9 promoter act = qHTS Assay for Rab9 Promoter Activators; Huh7 Rab9 promoter-luciferase reporter, luminescence, 24 h; Potency, µM (series often up to 9.22 µM), for the others: top-dose activation, negative = inhibition, hits mostly activators; hit rate 2.8% among 320,000; AID 485297, 2010; also: % of control where 0% means no effect; nearly all actives have a fitted effect of over 60% in size
#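 Luminescence read-out: Huh7 cells stably expressing Rab9-luciferase, treated 24 h with compound at 37 °C, then lysed with luciferase reagent for 10 min at ambient before reading.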
# SMN2 splice enh = qHTS Assay for Enhancers of SMN2 Splice Variant Expression; HEK293 SMN2-luciferase splicing reporter, luminescence, 30-36 h; Potency, µM (series often up to 46.1 µM), for the others: top-dose activity change, positive = activation, hits mostly activators; hit rate 2.8% among 210,000; also: % of control where 0% means no effect; nearly all actives have a fitted effect of over 55% in size
#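 HEK293 cells carry an SMN2 […]–luciferase reporter in which exon 7 inclusion puts luciferase in frame. Cells were plated 10-12 h before compound addition, then incubated 30-36 h at 37C. ONE-Glo luminescence was read; sodium butyrate at 4.5 mM final served as control.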
# ELG1 genotoxic = qHTS screen for small molecules that induce genotoxicity in human embryonic kidney (HEK293T) cells expressing luciferase-tagged ELG1; HEK293T ELG1-luciferase reporter, luminescence, 16 h; Potency, µM (highest dose often 46 µM), for inactives: at the highest dose activity change, positive = activation, most hits filed as activators; hit rate 1.3% among 330,000; AID 504466, 2011; also: % of control where 0% means no effect; nearly all actives have a fitted effect of over 60% in size
#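 Reporter readout depends on ELG1 protein level, which increases with genetic stress. After 16 hr compound exposure at 37 °C, luciferase activity was quantified using ONE-Glo.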
# NPC1 prom act = qHTS Assay for NPC1 Promoter Activators; Huh7 NPC1 promoter luciferase reporter, 24 h; Potency, µM (doses to about 9.22 µM), for inactives: at the top dose activation, usual class: activators; hit rate 2.4% among 320,000; also: % of control where 0% means no effect; nearly all actives have a fitted effect of over 60% in size
#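 Readout is luciferase luminescence, reflecting NPC1 promoter activation in stably transfected Huh7 cells after 24 h compound exposure at 37 °C in reduced-serum medium with 10% FBS.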
# KinaseGlo FLuc = Counterscreen for Luciferase (Kinase-Glo TM) Inhibition. AID 1379, 2008. Luciferin 4-monooxygenase (Photuris pensylvanica), Q27757. Potency, µM (doses to about 38.3 µM), inactives show top-dose activity change, negative = inhibition, hits mostly inhibitors. Kinase-Glo luciferase, ATP luminescence, 8 min. hit rate 0.28% among 200,000; also: % is scaled to controls: 0 for no effect and ±100 for the full control effect; nearly all actives have a fitted effect of over 60% in size
#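 Recombinant Kinase-Glo luciferase, 10 uM ATP (linear range), luciferin; imidazole pH 7.2 / KCl / MgCl2 / Tween / BSA buffer; 8 min RT; luminescence.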
# FLuc counter = qHTS profiling assay for firefly luciferase inhibitor/activator using purifed enzyme and Km concentrations of substrates (counterscreen for miR-21 project); AID 588342, 2011; purified FLuc, Km substrates, luminescence inhibition; Luciferin 4-monooxygenase (Photinus pyralis), P08659; hit rate 6.9% among 360,000; Potency, µM (titrated, usually from 57.5 µM), without a hit: top-dose activity change, negative = inhibition, actives largely listed as inhibitors;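 also: plate controls were vehicle for no effect and reference inhibitor for full effect; nearly all actives have a fitted effect of over 55% in size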
# Target sequence (P08659 whole entry, looked up): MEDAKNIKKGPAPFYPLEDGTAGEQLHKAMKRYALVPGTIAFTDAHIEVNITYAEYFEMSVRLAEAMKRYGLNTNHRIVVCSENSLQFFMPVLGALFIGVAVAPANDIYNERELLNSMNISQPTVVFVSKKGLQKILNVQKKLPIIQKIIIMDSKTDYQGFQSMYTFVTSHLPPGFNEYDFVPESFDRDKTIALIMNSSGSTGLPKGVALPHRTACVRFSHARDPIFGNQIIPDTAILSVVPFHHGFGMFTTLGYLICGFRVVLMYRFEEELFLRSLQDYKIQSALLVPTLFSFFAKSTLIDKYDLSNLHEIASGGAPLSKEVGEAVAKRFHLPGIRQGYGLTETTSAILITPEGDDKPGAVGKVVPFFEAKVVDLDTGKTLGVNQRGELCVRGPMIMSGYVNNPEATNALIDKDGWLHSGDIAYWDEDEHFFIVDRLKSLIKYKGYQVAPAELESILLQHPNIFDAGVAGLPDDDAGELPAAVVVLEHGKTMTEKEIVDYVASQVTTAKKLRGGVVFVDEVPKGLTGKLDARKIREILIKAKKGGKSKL
#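 Purified P. pyralis luciferase (10nM final) with 10uM D-luciferin and 10uM ATP (Km levels) in 50mM Tris acetate pH 7.5, 10mM Mg acetate, 0.01% Tween-20, 0.05% BSA; qHTS 6-point titration, ~60 µM downward; luminescence read.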
# * = called active by the depositor; ? = inconclusive; . = no result shown; ! = not confirmed by another sample; [ ] = remark or other dose. Shown are actives, neighbours in structure and some others; about 7.3% of the full set was active somewhere. Calls follow the shape of the dose curve; as a rule, active = well fitted curve in the direction sought with a large enough effect; inconclusive = small, poorly fitted or top-dose-only effect, or another doubt; inactive = no such curve, though single readings can be large; an effect the other way counts as inactive or inconclusive. Potency is read from the fitted curve at half-maximal effect.
SMILES,Rab9 promoter act,SMN2 splice enh,ELG1 genotoxic,NPC1 prom act,KinaseGlo FLuc,FLuc counter
O=C(NC(=S)N1CCN(c2ccccc2)CC1)c1ccc(S(=O)(=O)N2CCOCC2)cc1,-12.2%,.,-5.0%,-4.0%,.,-0.2%
COc1ccc(-c2nc3ccccc3s2)cc1NC(=O)c1cccc([N+](=O)[O-])c1C,.,11.2µM*,.,.,.,3.38µM*
COc1ccc(OCc2cc(C(=O)NCCN3CCCC(O)C3)no2)c(Cl)c1 (stereo not drawn),-2.1%[1.84 µM],.,2.6%,1.9%,.,?
O=C(c1ccco1)N1CCN=C1SCc1ccccc1Cl,-9.6%,-8.3%,9.9%,-0.8%,-4.1%,-8.9%
Cc1ccc(NC(=S)N2CCC(c3ccc(C)cc3)C2)cc1 (stereo not drawn),?,.,?,26.5%,.,15.1µM*
COc1ccc(OCc2cc(C(=O)NCC3CCCCO3)no2)c(Cl)c1 (stereo not drawn),3.98µM*,.,?,?,.,?
O=C(O)C1C2C=CC(C2)C1C(=O)Nc1ccc(C(=O)N2CCCCC2)c(Cl)c1 (stereo not drawn),0.4%,-0.8%,-2.4%,0.4%,0.3%,-0.2%
COC(=O)Cn1cnc2c(oc3ccccc32)c1=O,0.4%,.,17.2%,-2.4%,.,?
Cc1noc(C)c1NC(=O)N(C)C[C@H]1Oc2ccc(NS(=O)(=O)c3c(C)noc3C)cc2C(=O)N([C@H](C)CO)C[C@@H]1C,.,.,3.3%,.,.,.
Nc1c(C(=O)O)ccc2c1C(=O)c1ccccc1C2=O,-4.9%,-21.8%,1.1%,1.3%,-14.9%,19µM*
O=[N+]([O-])c1cccc(-c2nnc(-c3ccccc3F)o2)c1,2µM*,.,?,2.51µM*,.,12µM*
CCN(CC)c1ccc(NC(=O)CSC(=O)c2ccccc2)cc1,.,.,5.9%,.,.,.
Clc1cccc(-c2ccc(CNCc3ccccn3)o2)c1,9.7%,.,-9.6%,0.4%,.,?
COc1cc(NC(=O)c2ccnc(N)c2)cc(C(=O)Nc2cccc(C(F)(F)F)c2)c1,-2.7%,.,0.5%,-8.0%,.,19µM*
O=C(Nc1cccc(-c2cn3cccnc3n2)c1)c1ccc(Br)o1,24.5%,-1.5%,-3.4%,-3.3%,-2.1%,?
Cc1ccc2nc(SCC(=O)c3ccc(O)cc3O)[nH]c2c1,3.16µM*,.,?,?,.,8.49µM*
O=C(Nc1ccc(F)cc1)c1ccc2ncsc2c1,3.55µM*,.,?,2.24µM*,.,23.9µM*
CN(C)c1ccc(/C=C2\SC(N3CCCCC3)=NC2=O)cc1,20.4%,.,?,?,.,0.536µM*
COc1ccc(-c2noc(CCC(=O)Nc3cc(Cl)c(OC)cc3OC)n2)cc1,-0.5%,1.9%,?,-0.3%,2.7%,8.49µM*
O=C(Cc1cccs1)NC1CC(=O)N(c2ccc(Cl)cc2)C1 (stereo not drawn),.,.,.,.,.,5.5%
COc1ccc(-n2nc3cc(C)c(N)c(Br)c3n2)cc1,1.26µM*,7.94µM*,7.31µM*,2.82µM*,-1.9%,1.07µM*
CCC1CCCCN1CC(=O)Nc1ccc2c(c1)OCCO2 (stereo not drawn),27.7%,.,7.2%,22.1%,.,23.9µM*
Cc1ccc(/C=N/NC(=O)c2ccc3ccccc3c2)s1,-10.9%,.,?,-19.8%,.,26.9µM*
O=C(NC(=S)Nc1cccnc1Cl)c1ccco1,?,14.6%,8.4%,21.9%,-16.3%,15.1µM*
Cc1nc(-c2ccc(Cl)cc2)sc1C1(C)CC(c2c(Cl)cccc2Cl)=NO1 (stereo not drawn),-2.7%,.,-0.1%,0.4%,.,-1.2%
SMILES,Rab9 promoter act,SMN2 splice enh,ELG1 genotoxic,NPC1 prom act,KinaseGlo FLuc,FLuc counter
CCCCn1cnc2cc(NCc3ccncc3)ccc21,-3.9%,-20.3%,10.4%,-4.0%,0.2%,4.5%
Cc1cc(NC(=O)c2ccccc2F)ncc1NC(=O)c1cccs1,28.6%,?,13.3%,16.4%,-26.8%,?
O=C(COc1ccccc1)Nc1cccc(-c2nnc(-c3ccccc3)o2)c1,28.2%,?,-8.5%,?,-3.6%,12µM*
CC(=O)NCCc1nc2cc(NC(=O)c3ccc(F)cc3)ccc2n1C,2µM*,.,?,3.55µM*,.,21.3µM*
CC(=O)c1ccc(OCc2cc(=O)n3ccsc3n2)cc1,3.98µM*,?,?,?,-13.6%,?
CSc1nsc(/C=C/Nc2ccc(O)cc2C)c1C#N,5.2%,-3.9%,-1.6%,-1.1%,-2.1%,12µM*
Cc1ccc(C)n1-c1ccc(C(=O)Nc2ccccc2)cc1,?,12.6µM*,?,28.0%,-8.2%,9.53µM*
Cc1c(C(=O)Nc2ccc(F)cc2)sc2nc[nH]c(=O)c12,.,.,.,.,.,-15.8%
COC(=O)c1ccccc1N/C=C/C(=O)c1ccc(Br)cc1,?,11.2µM*,17.8%,24.8%,-5.6%,16.9µM*
COc1cccc(CN2CCc3nc(Nc4ccc5c(c4)OCCO5)ncc3C2)c1,.,.,.,.,.,23.9µM*
COc1ccc(-c2ccc(NC(=O)c3ccco3)cc2)nn1,0.1µM*,.,?,?,.,1.2µM*
O=C(NCCc1ccccc1)c1ccccc1Cl,0.447µM*,.,?,0.355µM*,.,1.9µM*
Cc1[nH]c2ccccc2c1C(=O)C(=O)NCC1CCCO1 (stereo not drawn),6.5%,-1.2%,2.8%,-0.1%,-0.7%,0.0%
Cn1cnnc1SCC(=O)Nc1sc2c(c1C#N)CCCCC2,11.2%,-17.1%,7.5%,10.5%,-0.7%,26.9µM*
C/C=C(\C)C(=O)N1CC2(CC(c3cccc(NC(=O)COc4ccc(Cl)cc4)c3)=NO2)C[C@@H]1C(N)=O (stereo partly drawn),-7.1%,.,-0.2%,-6.5%,.,15.1µM*
Cc1noc(-c2ccc(N3CCC(C)CC3)c([N+](=O)[O-])c2)n1,.,.,.,.,.,8.49µM*
CC1N(C)c2cc(NC(=O)c3ccco3)ccc2C1(C)C (stereo not drawn),1µM*,15.8µM*,?,3.16µM*,-5.0%,9.53µM*
Cc1ccc(Cn2c(-c3ccccc3)nc3ccccc32)cc1,.,-16.9%,.,.,.,?
Cc1nc2ccc(S(=O)(=O)N(C)CC(=O)Nc3ccc(C(C)C)cc3)cc2s1,.,-25.5%,.,.,.,4.1%
CCOC(=O)c1c(C)[nH]c(N=Nc2cccc(OC)c2)c1C,1.12µM*,14.1µM*,?,1.78µM*,-0.7%,1.69µM*
Cc1cccc(-n2cc(CN3CCCN(C=O)CC3)c(-c3cccc(F)c3)n2)c1,-0.4%,.,0.7%,-5.4%,-1.7%,13.5µM*
CC1(C)Cc2c(sc(NC(=O)C(C)(C)C)c2C#N)C(C)(C)N1,2.4%,5.4%,0.6%,-1.4%,-2.0%,-0.5%
COCCN(C(=O)CSc1nnc(-c2cccc(C)c2)n1C)c1c(N)n(Cc2ccccc2)c(=O)[nH]c1=O,3.2%,28.4%,3.9%,-1.5%,0.5%,-0.7%

# Screening data deposited in PubChem by National Center for Advancing Translational Sciences (NCATS).
